Assay outcomes from PubChem BioAssay.
ABHD5 PLIN5 PPI: blocks binding of human ABHD5 to perilipin-5; Q00G26+Q8WTS1; Split G. princeps luciferase complementation, luminescence, 4 h; inhibition, % at 4 µM; actives 0.78% (n = 360,000);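 active = inhibition above the mean inhibition across every tested compound plus 3 SD, cut at about 22% in these data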
TLR9-MyD88 block: TLR9-MyD88 interaction inhibition; Q9NR96+Q99836; CHO BLA complementation TLR9-MyD88, CCF4 FRET ratio; inhibition, % at 4.98 µM; actives 0.21% (n = 340,000); AID 504734;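 active = inhibition above the mean over all tested compounds plus 3 SD, cut at about 21% in these data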
NOD2 RIPK2 PPI: NOD2-RIPK2 protein interaction inhibition | inhibition, % at 4.98 µM | actives 0.38% (n = 360,000) | O43353 | CHO BLA complementation NOD2-RIPK2, CCF4 ratio | AID 624267; in the data active = inhibition above about 21%
TLR4-MyD88 BLA: TLR4-MyD88 interaction inhibition in cells | HeLa CL3-4 TLR4/MyD88 BLA complementation, FRET ratio | inhibition, % at 8.4 µM | AID 861 | actives 0.18% (n = 200,000) | O00206+Q99836; in the data active = inhibition above about 25%
TLR4-MyD88 conf: TLR4-MyD88 interaction inhibition confirmed. shares compounds with TLR4-MyD88 BLA. HeLa CL3-4 BLA complementation, CCF4 FRET ratio. inhibition, % at 8.4 µM. actives 50% (n = 350). AID 941;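 active = mean inhibition across three repeat runs above about 25% carried over from the earlier screen, limit read from the data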
BLA inh HeLa: inhibits beta-lactamase activity, counter-screen to TLR4-MyD88 binding inhibitors | inhibition, % at 8.4 µM | shares compounds with TLR4-MyD88 BLA | HeLa BLA reporter, CCF4 FRET ratio | actives 63% (n = 350) | AID 1237;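 active = mean inhibition over three repeats above about 26% taken from the earlier screen, limit read from the data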;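 also: HeLa cells stably expressing beta-lactamase reporter as counterscreen for TLR4-MyD88 inhibitors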
TLR9-MyD88 cf: TLR9-MyD88 interaction inhibition, confirmation; actives 51% (n = 680); shares compounds with TLR9-MyD88 block; inhibition, % at 4.98 µM; CHO TLR9/MyD88 BLA complementation, CCF4 FRET ratio;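 active = mean inhibition across three repeats above about 21% taken from the earlier screen, limit read from the data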;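 also: blue over green emission ratio reports constitutive TLR9 MyD88 association via BLA complementation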
BLA counter-1: counter-screen for TLR9-MyD88 inhibitors: non-selective beta-lactamase inhibitors. inhibition, % at 4.98 µM. AID 540251. CHO-BLA cells, CCF4 FRET ratio, BLA reporter. actives 7% (n = 680). shares compounds with TLR9-MyD88 block;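 active = mean inhibition above a 50% cutoff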;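 also: counterscreen of TLR9-MyD88 hits on CMV-driven BLA in CHO-K1 cells; higher means less blue over green ratio so more BLA blockade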
TLR9 CHO tox: CHO cell toxicity counter-screen for TLR9-MyD88 inhibitors | shares compounds with TLR9-MyD88 block | TLR9-MyD88 CHO cells cytotoxicity, luminescence | inhibition, % at 4.98 µM | actives 39% (n = 680) | AID 588336; in the data active = inhibition above about 11%
ABHD5 PLIN5 conf: confirmation of human ABHD5-PLIN5 interaction inhibitors | actives 67% (n = 2,200) | AID 651612 | inhibition, % at 4 µM | shares compounds with ABHD5 PLIN5 PPI | biochemical ABHD5-PLIN5 interaction, luminescence; in the data active = inhibition above about 23%
HNF4 split-luc: HNF4 split-luciferase signal hit, counter-screen; shares compounds with ABHD5 PLIN5 PPI; HNF4 dimerization, luminescence, biochemical; inhibition, % at 4 µM; actives 77% (n = 2,200);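 active = mean inhibition across replicate wells exceeding the computed hit threshold, cut at about 13% in these data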;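 also: light from luciferase halves that rejoin when HNF4 fusion proteins dimerize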
NOD2 RIPK2 conf: NOD2-RIPK2 interaction inhibition confirmed; shares compounds with NOD2 RIPK2 PPI; CHO cells, NOD2-RIPK2 BLA complementation, CCF4 FRET; inhibition, % at 4.98 µM; actives 70% (n = 1,200); AID 624370;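 active = mean inhibition across replicates above a set limit taken from the earlier primary screen, cut at about 21% in these data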
BLA counter-2: NOD2-RIPK2 counterscreen BLA reporter activity; shares compounds with NOD2 RIPK2 PPI; inhibition, % at 4.98 µM; actives 57% (n = 1,200); AID 624371; CHO BLA reporter, CCF4 FRET ratio;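 active = mean inhibition above the low-control mean inhibition plus three low-control SD, cut at about 11% in these data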
A number is an active result; . = inactive; / = no result shown. Only some compounds are listed: those with a hit (about 1.2% of all), similar ones and a draw of the others.

SMILES	ABHD5 PLIN5 PPI	TLR9-MyD88 block	NOD2 RIPK2 PPI	TLR4-MyD88 BLA	others
CCCCOC(=O)c1ccccc1C(=O)OCCCC	.	25	.	/	TLR9-MyD88 cf=.;BLA counter-1=.;TLR9 CHO tox=.
CN1C(=O)C(=Cc2cn(CC(=O)N3CCCC3)c3ccccc23)C(=O)N(C)C1=O	45	.	.	/	ABHD5 PLIN5 conf=.;HNF4 split-luc=34
CCCCCSc1cc(OC)c(CCN)cc1OC	.	.	.	.
COc1ccc(Cn2c(N)c(C(=O)NCc3ccco3)c3nc4ccccc4nc32)cc1OC	.	.	.	.
O=c1c2ccccc2nc(-c2ccccc2)n1-c1ccccc1	.	.	.	/
COc1ccc(OC)c(-n2c(O)c(/C=C3\C=Nc4ccccc43)c(=O)[nH]c2=O)c1	.	.	.	/
CCN(CC)C(=O)Cn1cc(/C=C2\C(=O)NC(=O)N(c3ccccc3F)C2=O)c2ccccc21	23	.	.	/
CN1C(=O)C(=Cc2cn(CC#N)c3ccccc23)C(=O)N(C)C1=O	29	.	.	/	ABHD5 PLIN5 conf=23;HNF4 split-luc=21
CCOC(=O)C(O)(c1ccc(N=c2ccccn2C)cc1)C(F)(F)F (stereo not drawn)	.	.	.	/
Cc1cccc(N2C(=O)NC(=O)/C(=C\C=C\c3ccco3)C2=O)c1	24	.	.	/	ABHD5 PLIN5 conf=93;HNF4 split-luc=70
COC(=O)C1=C(c2ccc(C(C)=O)cc2)C[C@@H]2CC[C@H]1N2C(=O)NCC1CC1	.	.	.	/
COc1ccc(C(=O)CN2CCOCC2)cc1F	31	.	.	.	ABHD5 PLIN5 conf=.;HNF4 split-luc=.
CNc1cc(Cl)c2nonc2c1[N+](=O)[O-]	32	80	93	52	TLR4-MyD88 conf=55;BLA inh HeLa=44;TLR9-MyD88 cf=68;BLA counter-1=.;TLR9 CHO tox=100;ABHD5 PLIN5 conf=36;HNF4 split-luc=80;NOD2 RIPK2 conf=102;BLA counter-2=60
C=CCn1c(O)c(/C=C2\C=Nc3ccccc32)c(=O)[nH]c1=O	.	/	.	/
O=C1NCN(c2ccccc2)C12CCN(C(c1cccc3ccccc13)c1nnnn1C1CCCC1)CC2 (stereo not drawn)	.	/	.	/
O=C1/C(=C\c2ccccc2)C2OCC=C3CN4CCC56c7ccccc7N1C5C2C3CC46 (stereo not drawn)	.	.	.	/
Cc1ccc(S(=O)(=O)Oc2ccccc2C=C2C(=O)N(C)C(=O)N(C)C2=O)cc1	35	.	.	/	ABHD5 PLIN5 conf=71;HNF4 split-luc=72
Cc1ccc(N2C(=O)NC(=O)/C(=C/c3ccc(OC(=O)c4cccs4)cc3)C2=O)cc1	34	.	.	.
O=C(CN1CCOCC1)c1ccc2cc[nH]c2c1	.	.	.	.
Cc1cccc(N2C(=O)NC(=O)/C(=C\c3cccn3-c3ccc(Cl)cc3)C2=O)c1	30	.	.	.
Cc1ccc(N2C(=O)NC(=O)/C(=C/c3ccc(-c4ccc(C(=O)O)c(Cl)c4)o3)C2=O)cc1	22	.	.	.
O=C(O)CCn1cc(C=C2C(=O)NC(=O)NC2=O)c(-c2cc3ccccc3oc2=O)n1	22	.	.	.
COC(=O)C1=C(c2ccc(-c3ccccc3)c(F)c2)C[C@@H]2CC[C@H]1N2C(=O)NC1Cc2ccccc2C1	.	.	.	/
COc1cc(/C=C/c2nc3ccccc3c(=O)n2-c2ccc(O)cc2)ccc1O	.	.	.	/
CC1(C)OC(c2ccccc2)=C/C(=C/C=C2C(=O)NC(=O)NC2=O)O1	.	34	32	.	TLR9-MyD88 cf=24;BLA counter-1=.;TLR9 CHO tox=.;NOD2 RIPK2 conf=57;BLA counter-2=56
SMILES	ABHD5 PLIN5 PPI	TLR9-MyD88 block	NOD2 RIPK2 PPI	TLR4-MyD88 BLA	others
O=C1c2cccc3cccc(c23)C(=O)N1/N=C/c1c(O)n(-c2ccccc2)c(=O)[nH]c1=O	24	.	.	.	ABHD5 PLIN5 conf=.;HNF4 split-luc=18
C=C1C(=O)O[C@@H]2C[C@@H](C)[C@@H]3C=CC(=O)[C@@]3(C)[C@@H](OC(=O)CC(=O)O[C@H]3[C@@H]4C(=C)C(=O)O[C@@H]4C[C@@H](C)[C@@H]4C=CC(=O)[C@]43C)[C@H]12	99	32	88	/	TLR9-MyD88 cf=43;BLA counter-1=.;TLR9 CHO tox=99;NOD2 RIPK2 conf=87;BLA counter-2=44
COc1ccc(N2C(=O)NC(=O)/C(=C/c3cccc(OC(=O)c4cccs4)c3)C2=O)cc1Cl	/	/	/	.
CN(C)c1ccc(C(=O)c2ccc(N(C)C)cc2)cc1	.	.	.	.
COC1C(O)C(C)OC(OC2CCC3(C)C(CCC4C3C(O)CC3(C)C(C5=CC(=O)OC5)CCC43O)C2)C1O (stereo not drawn)	22	.	.	/
CCOC(=O)C1(CCOc2ccccc2)CCN(C2Cc3ccccc3C2)CC1	.	.	.	.
COC(=O)C1=C(c2ccccc2)C[C@@H]2CC[C@H]1N2C(=O)N1CCOCC1	.	.	.	/
C/C(=C\c1ccc(N(C)C)cc1)[N+](=O)[O-]	65	.	.	.	ABHD5 PLIN5 conf=99;HNF4 split-luc=98
C=CC(C)C(C(=O)c1ccccc1)N(C)C (stereo not drawn)	.	.	.	.
O=C1NC(=O)N(c2ccccc2F)C(=O)/C1=C/c1ccc(Oc2ccc([N+](=O)[O-])cn2)cc1	24	.	.	.	ABHD5 PLIN5 conf=69;HNF4 split-luc=47
COC(=O)C1=C(c2ccc(S(C)(=O)=O)cc2)C[C@@H]2CC[C@H]1N2C(=O)N1CCOCC1	.	.	.	/
